Source: PubChem BioAssay AID1430 (University of Pittsburgh Molecular Library Screening Center, 2008)
Out of some 220,000 compounds screened, about 240 (0.11%) were called active.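 The calls were made as follows: active = inhibition of 50% or more in the single-dose primary screen; inactive = inhibition below 50%.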 The entries come from a sample that favours actives as a whole.

test system: hexokinase 1 [Trypanosoma brucei]; experiment: TbHK1 enzyme activity blockers – biochemical, G6PDH-coupled NADH absorbance, MLSCN library, primary screen (AID 1430); settings: recombinant TbHK1, G6PDH-coupled NADH A340; at 10 µM; stronger effect = higher value

Structure (SMILES) | inhibition
Cc1cccc(NC(=S)N2CCC(O)CC2)c1C | 5.41% (inactive)
C[n+]1ccccc1C1CCCC/C1=N\Nc1ccc([N+](=O)[O-])cc1[N+](=O)[O-] (stereo not given) | -18.3% (inactive)
Cn1cc(/C=C/C(=O)N2CCCC(C(=O)c3ccc(C(F)(F)F)cc3)C2)cn1 (stereo not given) | -9.79% (inactive)
Cc1ccc(C)c(NC(=S)NNC(=O)c2csc(C)c2)c1 | 3.89% (inactive)
Cc1ccc(S(=O)(=O)N(C)C)cc1NC(=O)/C=C/c1cccs1 | 5.08% (inactive)
COc1ccc(C(C(=O)NC(C)(C)C)N(C(=O)Cn2nnc3ccccc32)c2ccc(C(C)=O)cc2)cc1O (stereo not given) | -2.52% (inactive)
Cc1cc2nc(SCCN3CCOCC3)[nH]c2cc1C | 2.94% (inactive)
CCOC(=O)C1(Cc2ccc(Cl)cc2)CCN(C(=O)C2=NNC(=O)CC2)CC1 | -7.3% (inactive)
COc1cc(/C=C2\SC(=S)N(Nc3ncc(C(F)(F)F)cc3Cl)C2=O)cc(OC)c1OC | -3.09% (inactive)
Nc1nnnn1/N=C/c1cc([N+](=O)[O-])ccc1O | -31.3% (inactive)
Cc1cccc(OC(=O)c2sc3ncn(C)c(=O)c3c2C)c1 | 2% (inactive)
O=C(CN1C(=O)C2C3C=CC(C3)C2C1=O)NCCc1ccccc1Cl (stereo not given) | 57.8% (active)
O=C(CSc1nnc2ccc(-c3ccncc3)nn12)N1CCCCC1 | -7.7% (inactive)
CC(C)(C)c1ccc(C(=O)NCc2nnc(SCC(=O)N3CCCc4ccccc43)n2-c2ccccc2)cc1 | -3.07% (inactive)
CCOC(=O)CSC1=N/C(=C/c2ccc(-n3cncn3)cc2)C(=O)N1C(C)=O | -7.02% (inactive)
CC1(C)CC(=O)C=C(NCCCNC2CCCCC2)C1 | 58.6% (active)
Cc1ccc(-n2nc(N)c3c(=O)oc(N(C)C)nc32)cc1 | 0.228% (inactive)
O=C(Nc1ccccc1)c1cc2ccccc2[nH]1 | -8.21% (inactive)
CC1CC(C)CN(S(=O)(=O)c2ccc(C(=O)NN3CCOCC3)cc2)C1 (stereo not given) | -4.58% (inactive)
COC(=O)C(C(=O)Nc1cccc(C)n1)C1CCCCCC1 (stereo not given) | 5.11% (inactive)
CC(C)CNC(=O)COC(=O)/C=C/c1ccco1 | -4.39% (inactive)
COC(=O)c1ccc(/C=N/OCC(=O)Nc2cc(F)ccc2F)cc1 | -4.64% (inactive)
CC1(C)OC(=O)C(=CNC(CO)C(=O)O)C(=O)O1 (stereo not given) | 2.5% (inactive)

Structure (SMILES) | inhibition
Cc1ccc(NC(=O)Cn2c(=O)n(CCC(=O)NC3CCN(Cc4ccccc4)CC3)c(=O)c3ccccc32)cc1 | 1.82% (inactive)
O=S(=O)(NC1CCCCC1)c1ccc(F)c2ccccc12 | 2.7% (inactive)
O=S(=O)(Nc1ccc2cn[nH]c2c1)c1ccccc1 | -2.67% (inactive)
COCCNC(=O)c1ccc(-n2c(SCc3cccnc3)nc3ccccc3c2=O)cc1 | -6.28% (inactive)
CCc1cccc2c3c([nH]c12)C(CC)(CC(=O)O)OCC3 (stereo not given) | -3.41% (inactive)
O=C(O)COc1ccc(/C=N/O)cc1Br | 6.57% (inactive)
COc1ccc(CC(=O)NCc2nnc(SCC(=O)Nc3nccs3)n2C)cc1 | -2.5% (inactive)
Cc1ccc(-n2c(C)cc(C(=O)CSc3nnc4ccccn34)c2C)cc1 | -7.8% (inactive)
CC/C(=N\NC(=S)NC(C)C)c1ccc(OC(F)F)cc1 | 10.1% (inactive)
O=C(NN=C1CCC(=NNC(=O)c2cccnc2)CC1)c1cccnc1 | -1.3% (inactive)
COc1ccc(CN(C)Cc2nc3cc(OC)c(OC)cc3c(=O)[nH]2)c(OC)c1 | 1.93% (inactive)
CC(=O)c1ccc(S(=O)(=O)Nc2ccc(C(=O)NCC(c3ccccc3)N(C)C)cc2)cc1 (stereo not given) | -5.8% (inactive)
Cc1ccc(Oc2nc(-c3ccccn3)nc3ccccc23)cc1 | -12.7% (inactive)
O=C(NC(=S)Nc1cc(C(F)(F)F)ccc1N1CCOCC1)c1ccc(-c2cccc(Cl)c2)o1 | -33.5% (inactive)
C/C(=N/Nc1ccc(Cl)cc1)c1cnnc(-c2ccccc2)n1 | -3.6% (inactive)
CCc1ccc(CNC(=O)CCc2nc(-c3cccs3)no2)cc1 | -2.08% (inactive)
O=C(Nc1cccc2c1N(C(=O)c1ccco1)CCC2)c1ccco1 | -6.72% (inactive)
O=C(/C=C/c1ccccc1)Oc1coc(CSc2ncccn2)cc1=O | -1.22% (inactive)
O=C1/C(=C\Nc2ccccc2)CCN1c1ncccn1 | -65.9% (inactive)
C/C(=N/NC(=O)CSc1ccccn1)c1ccc([N+](=O)[O-])cc1 | -9.77% (inactive)
Cc1ccc(NC(=O)Nc2cc(-c3ccccc3)nn2C)cc1Cl | -21.8% (inactive)
Cc1cc(C(=O)N/N=C/c2cc([N+](=O)[O-])cc(C)c2O)n[nH]1 | 1.39% (inactive)
COc1ccc(C(C#N)Nc2ccccc2C)cc1 (stereo not given) | 4.57% (inactive)

Structure (SMILES) | inhibition
Cc1cc(=O)oc(C)c1C(=O)NC1CC(C)(C)NC(C)(C)C1 | -4.42% (inactive)
Cc1cc(C)c2nc(SCC(=O)N(C)C3CCS(=O)(=O)C3)cc(C)c2c1 (stereo not given) | -5.97% (inactive)
COc1ccc(OCC(O)CNC(=O)Nc2ccc(Cl)cc2)cc1 (stereo not given) | 2.73% (inactive)
CCN(/N=C/c1ccc(N(C)C)cc1)c1nc2ccccc2[nH]1 | -4.95% (inactive)
OC(CN1C2=NCCCN2c2ccccc21)c1ccc(Br)cc1 (stereo not given) | -1.72% (inactive)
O=C(c1ccc2ccccc2n1)N1CCN(c2ccccc2Cl)CC1 | -6.88% (inactive)
Cc1c(Cl)c([N+](=O)[O-])nn1Cc1ccc(C(=O)N/N=C\c2cc(Cl)ccc2O)o1 | 0.728% (inactive)
O=[N+]([O-])c1cc(S(=O)(=O)N2CCCC2)ccc1NN=C1CCCC1 | 36.1% (inactive)
Cc1csc(=Nc2ccccc2)n1CCO | -4.03% (inactive)
COC(=O)c1nc(NC(=O)c2ccc(C(C)(C)C)cc2)n[nH]1 | -1.14% (inactive)
O=C(Oc1ccccc1Cl)c1ccc(N2CCOCC2)c([N+](=O)[O-])c1 | -7.89% (inactive)
CCOCCCNC(=O)C(NC(=O)c1ccccc1O)c1ccccc1 (stereo not given) | -9.74% (inactive)
Cc1ccc(CSc2nc3[nH]ncc3c(=O)[nH]2)cc1 | -4.89% (inactive)
O=C(O)c1cccnc1NC1CCCC1 | -18.1% (inactive)
COC(=O)c1c(NC(=O)CCCC(=O)O)sc2c1CCCCC2 | -10.9% (inactive)
O=C(Cn1cnc([N+](=O)[O-])n1)NCCc1ccccc1 | -4.47% (inactive)
CC1CCN(S(=O)(=O)c2ccc(S(=O)(=O)NCc3cccnc3)cc2)CC1 | 0.223% (inactive)
Cc1nc2nc[nH]n2c(=O)c1C/C=C/c1ccccc1 | -2.13% (inactive)
O=C(Nc1ccc(S(=O)(=O)N2CCOCC2)cc1)c1ccc2ncsc2c1 | -11% (inactive)
COc1cc(Cl)c(C)cc1NC(=O)[C@@H]1CCCN1C(=O)c1cccs1 | -2.99% (inactive)
CCOC(=O)c1ccc(NNC(C)=O)c([N+](=O)[O-])c1 | -2.98% (inactive)
CCOc1cnc(-c2c(-c3ccccc3Cl)noc2C)o1 | -3.33% (inactive)
CCC(C)Cn1c(O)cc2nn(-c3nc4ccccc4s3)c(=O)c-2c1C (stereo not given) | -9.68% (inactive)

Structure (SMILES) | inhibition
CC(C)(C)NC(=O)NCc1ccco1 | 3.59% (inactive)
COC(C[C@H](O)CC(=O)COCc1ccccc1)OC | -5.95% (inactive)
CCOC(=O)/C(=N\Nc1ccccc1Cl)N(C)C1CCS(=O)(=O)C1 (stereo not given) | -29.3% (inactive)
O=C(/C=C\c1ccc2c(c1)OCO2)NC1(C(=O)Nc2ccc3c(c2)OCCO3)CCCCC1 | -15.6% (inactive)
C=CCN1C=C2C(=O)C(C)(OC(=O)CCc3ccccc3)C(=O)C=C2C=C1c1ccc(C#N)cc1 (stereo not given) | -9.51% (inactive)
Cc1cccc(-n2c(Cc3cc(=O)[nH]c(=O)[nH]3)nnc2SC(C)C)c1 | -4.19% (inactive)
Cc1ccc(Cl)c(OCC(=O)NN2CCN(C)CC2)c1 | -3.39% (inactive)
CCC(CC)C(=O)N1CCN(c2cccc(C)c2C)CC1 | -4.04% (inactive)
O=C(O)c1ccc(N=NN2CCOCC2)cc1 | 11.7% (inactive)
Cc1ccc(C(=O)N/C(=C\c2ccco2)C(=O)N2CCSCC2)cc1C | -18.1% (inactive)
CC1Cc2ccccc2N1C1=CC(=O)CC(C)(C)C1 (stereo not given) | -58.2% (inactive)
CCN(C(=O)CN1CCN(Cc2ccccc2)CC1)c1c(N)n(Cc2ccccc2)c(=O)[nH]c1=O | 4.79% (inactive)
Nc1nnc(SCC(=O)NC2CCCc3ccccc32)s1 (stereo not given) | -14.9% (inactive)
CCCSc1ncccc1C(=O)O | -11% (inactive)
CC(=O)O[C@]1(C(C)=O)CC[C@H]2[C@@H]3C=C(C)C4=CC(=O)CC[C@]4(C)[C@H]3CC[C@@]21C | -3.98% (inactive)
COC(=O)Nc1ccc(S(=O)(=O)N2CCN(CCN3C(=O)C4C5C=CC(C5)C4C3=O)CC2)cc1 (stereo not given) | 1% (inactive)
Cc1nn(-c2ccccc2)c(=O)c2noc(C)c12 | -6.64% (inactive)
O=C(COC(=O)/C=C/c1cn(-c2ccccc2)nc1-c1cccnc1)Nc1ccc(Cl)cc1Cl | -3.93% (inactive)
Cc1c(C(N)=O)sc2ncn(CCOc3ccccc3)c(=O)c12 | -3.42% (inactive)
Brc1ccc(-c2noc(-c3ccccc3)n2)o1 | -6.63% (inactive)
O=C(NNC(=O)c1csc(-c2cccnc2)n1)Nc1ccc(Cl)cc1 | 1.85% (inactive)
